Reference: PubChem BioAssay

Test: COS7 lysate on small-molecule microarray, probe aHis, 635 nm (AID 1123);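 note: z-score combines 667nm fluorescence intensity with signal-to-noise per printed compound spot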
Settings: COS7 cell lysate, fluorescence, higher = more signal

Row | SMILES | composite z-score
1 | CCCN1C(=O)[C@@]2(CCS(=O)(=O)c3ccccc3)N=C(c3ccc(OCCCO)cc3)O[C@H]2c2ccccc21 | 2.41
2 | O=C(O)[C@@H]1Cc2c([nH]c3ccccc23)[C@@H](c2ccccc2)N1 | 0.319
3 | C[C@@H]1CC[C@H]2C(=O)N3CCC[C@H]3C(=O)N2[C@H]1c1ccc(Br)cc1 | 0.233
4 | CCC#CCN(Cc1ccccc1Br)[C@H](/C=C/c1ccccc1)[C@@H](O)Cc1ccccc1 | 0.301
5 | [N-]=[N+]=NCc1ccccc1C[C@]1(C(N)=O)N=C(c2ccc(OCCCO)cc2)O[C@H]1c1ccccc1CN=[N+]=[N-] | 2.16
6 | C=CCC(OC(C)=O)[C@@H]1[C@@H](N(Cc2ccc(-c3ccccc3)cc2)C(=O)c2ccc(-c3ccccc3)cc2)c2cc(OCCCO)ccc2N1C(=O)Cc1ccc(OC)cc1 (some centres undefined) | 0.0095
7 | O=C1C[C@@](C(=O)NC2CC2)(c2ccc([N+](=O)[O-])cc2)[C@@H](c2ccc(CO)cc2I)N1CC12CC3CC(CC(C3)C1)C2 | 1.64
8 | Cc1ccc(N2C(=O)c3ccccc3[C@@H](C(=O)NCC(F)(F)F)[C@@H]2c2ccc(CO)cc2)nc1 | -0.786
9 | C=CC[C@]1(C(=O)O)N=C(c2ccc(OCCCO)cc2)O[C@H]1c1ccccc1 | 2.37

Test: compound binding in COS7 lysate, probe aLAP1, primary screen, cell lysate, small-molecule microarray (AID 1124);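 note: lysate comes from COS7 cells expressing LAP1 and is applied at 0.3 µg/mL; score merges spot fluorescence near 667 nm with signal-to-noise over triplicate slides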
Settings: probe aLAP1, fluorescence, higher = more signal

Row | SMILES | composite z-score
10 | COc1ccc(CCN2C(=O)[C@@]3(c4ccc([N+](=O)[O-])cc4)CC(=O)N(CC45CC6CC(CC(C6)C4)C5)[C@@H]3c3ccc(CO)cc32)cc1 | -0.415
11 | C=CCN1C(=O)[C@@]2(Cc3ccccc3)N=C(c3ccc(OCCCO)cc3)O[C@H]2c2ccccc21 | 0.66
12 | CN1CCC(CCCO)=CC1C1CC1 (centres undefined) | -0.569
13 | CC(C)N1CC=CC23O[C@@H]4/C=C\CCCOC(=O)C4[C@H]2C(=O)N(CCCCCO)[C@@H]3C1=O (some centres undefined) | 0.64
14 | COCCOC(=O)N1C(=O)[C@@]2(c3cc(C#CCC(C(=O)OC)C(=O)OC)ccc31)[C@H](C(=O)N1CCN(c3ncccn3)CC1)[C@H]1C(=O)O[C@H](c3ccccc3)[C@H](c3ccccc3)N1[C@@H]2c1ccc(O)cc1 | 0.695
15 | CCC(=O)[C@]12O[C@@]3([C@@H]4C(=O)OCC[C@@H]41)N(Cc1ccccc1)C(C)=C(C(=O)OC)[C@@H](c1ccccc1)N3C2=O | -0.242
16 | COC(=O)[C@@]1(Cc2ccc(OC)cc2)[C@H]2c3cc(C(=O)N(C)C)n(Cc4ccc(C)c(F)c4F)c3C[C@H]2CN1C(=O)c1ccccc1 | 0.0293
17 | COc1cc(CO)cc(I)c1O[C@H]1C=C(C(=O)NCCO)C[C@@H](NCCc2c[nH]c3ccccc23)[C@@H]1O | 0.128
18 | Cc1ccc(N2C(=O)c3ccccc3[C@](C)(C(=O)O)[C@@H]2c2ccc(CO)cc2)nc1 | 0.067
19 | COC(=O)[C@@]1(Cc2ccccc2)[C@H]2c3cc(C(=O)N4CCCC4)n(CCN4CNCC4=O)c3C[C@H]2CN1C(=O)c1ccccc1 | 0.808
20 | CO[C@@H]1COC(=O)[C@H](C)NC(=O)CC=C[C@@H](C)[C@H](OC)COC(=O)[C@H](C)NC(=O)CC=C[C@H]1C | 0.0381
21 | C=C(COC)/C(=C/C[C@@H](OC(C)=O)c1cccc(OCCO)c1)c1cc(C(=O)OC)ccc1OC | -0.315
22 | CCOC(=O)C[C@H]1[C@H](OC(=O)c2ccccc2-c2ccccc2)[C@@H](NC(=O)c2ccc(-c3ccccc3)cc2)c2cc(OCCCO)ccc2N1C(=O)Cc1ccc(OC)cc1 | -0.0563
23 | [N-]=[N+]=NCc1ccccc1C[C@]1(C(=O)N2CCCCC2)N=C(c2ccc(OCCCO)cc2)O[C@H]1c1ccccc1CN=[N+]=[N-] | 0.796
24 | CO[C@H]1COC(=O)[C@@H](OCc2ccccc2)C=C[C@H](C)[C@@H](OC)COC(=O)[C@H](OCc2ccccc2)C=C[C@@H]1C | -0.885
25 | COCCOC(=O)N1C(=O)[C@@]2(c3cc(C#CCNC(N)=O)ccc31)[C@H](c1ccc(OCCO)cc1)N1[C@H](c3ccccc3)[C@H](c3ccccc3)OC(=O)[C@H]1[C@@H]2C(=O)Nc1nc2ccccc2s1 | 0.338
26 | CCOC(=O)C1=CC[C@@H](c2ccc(-c3ccc(OCc4ccccc4)cc3)c(OC)c2)N(S(=O)(=O)c2ccc(C)cc2)[C@H]1c1ccccc1 | 0.87
27 | Cc1ccc(S[C@]2(C(=O)O)CC(=O)N(Cc3ccccc3)[C@@H]2c2ccc(CO)cc2)cc1 | 0.623
28 | Cc1ccc(S[C@]2(C(=O)NC(C)C)CC(=O)N(Cc3cc(C(F)(F)F)cc(C(F)(F)F)c3)[C@@H]2c2ccc(CO)cc2I)cc1 | 0.917
29 | CO[C@@H]1COC(=O)[C@H](COCc2ccccc2)NC(=O)CC=C[C@@H](C)[C@H](OC)COC(=O)[C@H](COCc2ccccc2)NC(=O)CC=C[C@H]1C | -0.225
